# Measured values as given in PubChem BioAssay (NCATS).
# Inconclusive results are not listed. A call without a number means that no potency is given here. The source made the active and inactive calls. The call rests on the fitted dose curve; in most records, active means well fitted curve in the direction sought with a large enough effect; inconclusive means small, poorly fitted or top-dose-only effect, or another doubt; inactive means no such curve, though single readings can be large; an effect the other way counts as inactive or inconclusive.
# Columns and labels:
# [1] = Cell Viability - HUV-EC-C (AID 542); further: nearly all actives have a fitted effect of over 35% in size
# Method in brief: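 HUV-EC-C human vascular endothelial cells, 1000/well, exposed to compound for 40 hr at 37 °C in complete medium. Intracellular ATP was read by CellTiter-Glo luminescence. AC50 came from Hill-equation fits of concentration-response data.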
# [2] = Cellular Toxicity (caspase-3) SHSY5Y (AID 657)
# Method in brief: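 SH-SY5Y human neuroblastoma cells, 1500/well, exposed to compound for 16 hours at 37 °C in complete medium. Caspase-3/7 activity read by Caspase-Glo luminescence after 1 hr at room temperature, normalized to DMSO and 10 uM staurosporine; AC50 from Hill fit.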
# [3] = Cellular Toxicity (caspase-3) Mesangial (AID 660)
# Method in brief: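 Human renal glomerular mesangial cells, 1000/well, 5 h at 37 C before 16 h compound treatment. Caspase-Glo 3/7 luminescence after 20 min; normalized to DMSO and 100 uM tamoxifen, AC50 from Hill fit.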
# [4] = Cellular Toxicity (caspase-3) SK-N-SH (AID 661)
# Method in brief: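 Human SK-N-SH neuroblastoma cells, 1500/well, were exposed to compounds for 16 hours at 37 °C. Caspase-Glo 3/7 luminescence was normalized to DMSO (basal) and 10 uM staurosporine (100%), and AC50 came from a Hill fit.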
# [5] = Cellular Toxicity (caspase-3) H-4-II-E (AID 663); conditions: Potency: caspase-3 activation;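 further: cells exposed to compound for 16 hr before readout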
# Method in brief: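 Rat hepatoma H-4-II-E cells (1500/well) plated 5 hr, then exposed to compound titrations for 16 hr at 37 °C. Caspase-Glo 3/7 luminescence read after 20 min at RT; data normalized to DMSO and 100 uM tamoxifen, AC50 from Hill fits.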
# [6] = Cellular Toxicity (caspase-3) N2a (AID 665);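 further: compound exposure lasted 16 h at 37 °C before readout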
# Method in brief: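 Mouse N2a neuroblastoma cells, 1500 per well, treated 16 h at 37 °C in complete medium; caspase-3/7 activity by Caspase-Glo luminescence after 1 h. Normalized to DMSO and 10 uM staurosporine; AC50 from Hill fits.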
# [7] = Cellular Toxicity (caspase-3) NIH 3T3 (AID 666);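 further: caspase signal read after 16 h compound exposure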
# Method in brief: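 Mouse NIH 3T3 fibroblasts (1000/well) treated 16 h at 37 C; caspase-3/7 activity measured by Caspase-Glo 3/7 luminescence after 20 min. Normalized to DMSO and 100 uM tamoxifen; AC50 from Hill fits.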
# [8] = MultiTox-Fluor Cytotoxicity Assay - LYMP1-001 - Dead Cells (AID 946)
# Method in brief: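 AC50 from Hill fit of concentration-response; data normalized to DMSO (basal) and 15 uM tetraoctylammonium bromide (100%). LYMP1-001 lymphoblastoid cells, 2500/well, 16 hr compound at 37 C; dead-cell protease fluorescence, Ex/Em 485/520.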
# [9] = Cell Viability - LYMP1-002 - Assay at 16 hr (AID 948)
# Method in brief: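 LYMP1-002 human lymphoblastoid cells, 2500/well, were treated with compounds for 16 hr at 37 C in complete medium. Viability was read as intracellular ATP by CellTiter-Glo luminescence, and AC50 was derived from a Hill fit to concentration-response data.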
# [10] = MultiTox-Fluor Cytotoxicity Assay - LYMP1-003 - Dead Cells (AID 961); further: nearly all actives have a fitted effect of over 70% in size; further: potency means the concentration at half of the fitted maximal effect
# Method in brief: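 Human lymphoblastoid LYMP1-003 cells (2500/well) were treated with compounds for 16 hr at 37 C in complete medium. Dead-cell protease release was read by bis-AAF-R110 fluorescence (Ex/Em 485/520). AC50 came from Hill fits, normalized to DMSO and 15 uM tetraoctylammonium bromide.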
# [11] = Cell Viability - LYMP1-003 - Assay at 24 hr (AID 963)
# Method in brief: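 Human lymphoblastoid LYMP1-003 cells, 2500/well, treated 24 h at 37 C in complete medium. Viability read as intracellular ATP by CellTiter-Glo luminescence after 30 min at room temperature; AC50 from Hill-equation fits of qHTS concentration-response.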
# [12] = Cell Viability - LYMP2-003 (AID 965);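 further: cells exposed to compounds for 24 h before reading; nearly all actives have a fitted effect of over 50% in size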
# Method in brief: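 Human lymphoblastoid LYMP2-003 cells, 2500/well, exposed to compounds for 24 h at 37 C in complete medium. Viability read as intracellular ATP by CellTiter-Glo luminescence; AC50 from Hill-equation fits of qHTS concentration-response data.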
# [13] = Cell Viability - LYMP2-004 (AID 966); further: nearly all actives have a fitted effect of over 65% in size
# Method in brief: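 Lymphoblastoid LYMP2-004 cells, 2500 per well, were preincubated for 5 hr and then treated with compound for 24 h at 37 C in complete medium. Viability was read as cellular ATP by CellTiter-Glo luminescence, and AC50 values were taken from Hill fits to concentration-response data.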
# [14] = Cell Viability - LYMP2-023 (AID 975);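 further: cellular ATP measured by luciferase luminescence as viability proxy; series mostly up to about 92 µM; nearly all actives have a fitted effect of over 55% in size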
# Method in brief: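 LYMP2-023 human lymphoblastoid cells, 2500/well, preincubated 5 hr at 37 C, then compound-treated 24 hr at 37 C in complete medium. CellTiter-Glo luminescence (ATP) after 30 min at room temperature; AC50 from Hill-equation fits; tetraoctylammonium bromide positive control.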
# [15] = Cell Viability - LYMP2-014 (AID 983); further: series mostly up to about 92 µM; nearly all actives have a fitted effect of over 50% in size
# Method in brief: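 LYMP2-014 human lymphoblastoid cells, 2500/well, treated 24 h at 37 C in complete medium; viability by CellTiter-Glo ATP luminescence after 30 min at room temperature. AC50 from Hill fits of qHTS concentration-response; tetraoctylammonium bromide positive control.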
# [16] = Cell Viability - LYMP2-016 (AID 984); further: nearly all actives have a fitted effect of over 55% in size
# Method in brief: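 Human lymphoblastoid LYMP2-016 cells, 2500 per well, treated with compounds for 24 h at 37 C. Viability read as intracellular ATP by CellTiter-Glo luminescence after 30 min at room temperature; AC50 from Hill fits of concentration-response.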
# [17] = Cell Viability - LYMP2-026 (AID 989); further: nearly all actives have a fitted effect of over 50% in size
# Method in brief: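 Human lymphoblastoid LYMP2-026 cells, 2500/well, exposed to compound 24 h at 37 C in complete medium. Viability as intracellular ATP by CellTiter-Glo luminescence; AC50 from Hill fits of qHTS concentration-response.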
# [18] = Cell Viability - LYMP1-002 - Assay at 24 hr (AID 993)
# Method in brief: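 Human lymphoblastoid LYMP1-002 cells (2500/well) treated 24 h at 37 °C; viability as intracellular ATP by CellTiter-Glo luminescence. Tetraoctylammonium bromide as positive control; AC50 from Hill-equation fits of qHTS concentration-response.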
# [19] = Cell Viability - LYMP1-002 - Assay at 40 hr (AID 994); further: nearly all actives have a fitted effect of over 60% in size
# Method in brief: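 LYMP1-002 human lymphoblastoid cells (2500/well, complete medium) were treated with compounds for 40 hr at 37 C. Intracellular ATP was measured by CellTiter-Glo luminescence, and AC50 values came from Hill-equation fits of concentration-response data; tetraoctylammonium bromide was the positive control.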
SMILES,Potency [1],Potency [2],outcome [3],outcome [4],Potency [5],outcome [6],outcome [7],Potency [8],Potency [9],Potency [10],Potency [11],Potency [12],Potency [13],Potency [14],Potency [15],Potency [16],Potency [17],Potency [18],Potency [19]
CCCCCCc1ccc(-c2ccc(C#N)cc2)cc1,inactive,inactive,inactive,inactive,inactive,inactive,inactive,inactive,inactive,inactive,inactive,inactive,inactive,inactive,inactive,inactive,inactive,inactive,inactive
NC(=O)Nc1nc2ccccc2[nH]1,inactive,inactive,inactive,inactive,inactive,inactive,inactive,inactive,inactive,inactive,inactive,inactive,inactive,inactive,inactive,inactive,inactive,inactive,inactive
O=C(Cl)c1ccc([N+](=O)[O-])cc1,inactive,inactive,inactive,inactive,inactive,inactive,inactive,inactive,inactive,inactive,inactive,inactive,inactive,inactive,inactive,inactive,inactive,inactive,inactive
O=c1[nH]ncc2ccccc12,inactive,inactive,inactive,inactive,inactive,inactive,inactive,inactive,inactive,inactive,inactive,inactive,inactive,inactive,inactive,inactive,inactive,inactive,inactive
Nc1ccccc1O,inactive,inactive,inactive,inactive,inactive,inactive,inactive,inactive,inactive,10 µM (active),inactive,inactive,,inactive,inactive,inactive,inactive,inactive,inactive
OCC(CO)(CBr)CBr,inactive,inactive,inactive,inactive,inactive,inactive,inactive,inactive,inactive,inactive,inactive,inactive,inactive,inactive,inactive,inactive,inactive,inactive,inactive
CCCCCCCCOc1ccc(C(=O)O)cc1,inactive,inactive,inactive,inactive,inactive,inactive,inactive,inactive,inactive,inactive,inactive,inactive,inactive,inactive,inactive,inactive,inactive,inactive,inactive
c1c[nH]cn1,inactive,inactive,inactive,inactive,inactive,inactive,inactive,inactive,inactive,inactive,inactive,inactive,inactive,inactive,inactive,inactive,inactive,inactive,inactive
C=CC(=O)CC,inactive,inactive,inactive,inactive,inactive,inactive,inactive,inactive,inactive,inactive,inactive,inactive,inactive,inactive,inactive,inactive,inactive,inactive,inactive
